Here are results for 14 molecules from PubChem BioAssay.

Activity calls are given as the source filed them.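 Rule for the calls, unless noted: active = visual image review flags a hit and inhibition of aggregation exceeds 20%; inconclusive = visual hit but inhibition at or below 20%; inactive = no hit on visual image review.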

The nature of assay [1]: inhibitors of TNFa-induced NFkB p65 translocation, primary screen, imaging, HUVEC, MLSMR starter and 10KST1 sets (AID 438;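 active = inhibition above 20% together with a positive visual image hit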;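 note: compound added about 3h40 before a 20 min TNFalpha stimulation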;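 for inhibition: signal is the nuclear over cytoplasmic p65 intensity ratio per well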). Particulars: HUVEC TNFa-induced p65 nuclear translocation; cell count: measured here: nuclei count (cytotoxicity indicator), at 2.08 µM; inhibition: at 2 µM, stronger effect = higher value, 0% TNFa-plus-vehicle, 100% no-TNFa wells.
Assay [2] is described as follows: reduction of polyQ htt aggregates in cells – imaging, exon1htt(103Q)mCFP cells, high-content imaging, primary screen (AID 483).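 For nuclei count: percent of the per-plate median nuclei count of sample wells.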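 Note: compound exposure lasted 3 days before fixation.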 The settings on record: exon1htt(103Q)mCFP cell line, aggregate imaging, at 2 µM; inhibition of aggregation: stronger effect = higher value; nuclei count: measured here: cell count, toxicity.
Assay [3] in a line: endothelial E-selectin expression blockers – imaging, HUVEC, immunofluorescence, MLSMR starter and 10KST1 sets, primary screen (AID 487;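 active = visually confirmed hit in the image check and inhibition above 20%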;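 for inhibition: signal is fraction of cell area covered by stained E-selectin grains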;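 for nuclei count: 100% = median nuclei count of all wells on the same plate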). Particulars: HUVEC TNFalpha-induced E-selectin immunofluorescence imaging, at 2 µM; inhibition: stronger effect = higher value; nuclei count: measured here: cell number, toxicity.
The target of assay [4] is Voltage-gated potassium channel subunit beta-2 (Rattus norvegicus) (UniProt P62483). Description: inhibitors of rat Kvbeta2 reductase activity – biochemical, NADPH fluorescence, primary screen (AID 622;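 active = fluorescence slope higher than the sample average by over 3 SD, cut at about -0.22 in these data, passing the limit was not always enough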;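 note: slope of raw intensity against log time taken from 70 to 1610 s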). Particulars: recombinant KvBeta, 4-cyanobenzaldehyde reduction, at 10 µM, stronger effect = higher value.
For assay [5] the target is unchanged. The experiment in a line: enhancers of rat Kvbeta2 NADPH turnover – biochemical, NADPH fluorescence, primary screen (AID 623;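 active = NADPH fluorescence slope more negative than the mean of all samples by about 3 SD, 99.7% confidence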;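 note: fluorescence intensity change per second fitted from 20 to 320 s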). Particulars: Recombinant KvBeta, NADPH fluorescence decrease slope, 10 min; at 10 µM; stronger effect = lower value.
Assay [6] deals with Alpha-2C adrenergic receptor (Homo sapiens) (UniProt P18825). The experiment in a line: compounds altering alpha2C-coupled GIRK flux – cell-based, HEK293 alpha2C/GIRK1/2, thallium flux, primary screen (AID 624;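 active = fluorescence slope after compound addition differing from the mean of all screened samples at 99.7% confidence, in either direction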;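 note: slope of fluorescence ratio to pre-addition baseline per second over 15 to 24 s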). Particulars: thallium flux BTC fluorescence, at 10 µM, actives lie on both sides.
A short description of assay [7]: blockers of RIG-like receptor reporter activation – cell-based, Sendai virus stimulus, luciferase, 10K MLSCN set, TLR/RLR signaling modifier project, primary screen (AID 602276;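 active = inhibition at or above 50% at 10 µM; inactive = inhibition below 50%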;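 note: firefly luciferase from ISG56 promoter only with Renilla not read in this screen; 0% = Sendai virus plus DMSO and 100% = medium plus DMSO without virus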). Particulars: HEK293 RL24 IRF3 luciferase reporter, at 10 µM, stronger effect = higher value.
Assay [8] can be described thus: TLR3 IRF3 reporter activation blockers – cell-based, poly I:C stimulus, luciferase, 10K MLSCN set, primary screen (AID 602277;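 active = inhibition of the reporter signal at or above 50%; inactive = inhibition below 50%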). The settings on record: HEK293-TLR3 RL24 IRF3 luciferase reporter, at 10 µM, stronger effect = higher value.

Chain of Voltage-gated potassium channel subunit beta-2 (Rattus norvegicus) (P62483 whole entry, looked up): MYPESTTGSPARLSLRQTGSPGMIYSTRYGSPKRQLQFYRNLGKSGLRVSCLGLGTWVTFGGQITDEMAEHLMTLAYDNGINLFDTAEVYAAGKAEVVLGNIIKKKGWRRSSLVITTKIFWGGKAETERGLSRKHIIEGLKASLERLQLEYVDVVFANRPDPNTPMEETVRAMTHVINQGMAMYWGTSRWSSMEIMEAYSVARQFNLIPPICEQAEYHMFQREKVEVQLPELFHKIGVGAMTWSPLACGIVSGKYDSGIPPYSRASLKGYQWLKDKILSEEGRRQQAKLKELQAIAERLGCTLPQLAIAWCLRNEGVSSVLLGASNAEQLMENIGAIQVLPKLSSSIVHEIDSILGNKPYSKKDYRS
Chain of Alpha-2C adrenergic receptor (Homo sapiens) (P18825 whole entry, looked up): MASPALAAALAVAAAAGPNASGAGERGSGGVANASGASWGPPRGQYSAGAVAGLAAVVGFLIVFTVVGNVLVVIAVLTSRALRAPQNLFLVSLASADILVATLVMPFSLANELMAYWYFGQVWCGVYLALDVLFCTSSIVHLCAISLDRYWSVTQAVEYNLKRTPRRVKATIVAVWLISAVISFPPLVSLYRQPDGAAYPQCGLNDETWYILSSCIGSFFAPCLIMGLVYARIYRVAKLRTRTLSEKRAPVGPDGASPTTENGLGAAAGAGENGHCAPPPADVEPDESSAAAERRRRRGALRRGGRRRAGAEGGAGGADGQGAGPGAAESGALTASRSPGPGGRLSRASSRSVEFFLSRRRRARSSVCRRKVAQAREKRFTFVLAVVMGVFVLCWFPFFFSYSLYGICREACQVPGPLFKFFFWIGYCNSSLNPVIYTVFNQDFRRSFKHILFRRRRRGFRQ

Consider `Cc1ccccc1NC(=O)CSc1nnc(Cc2cccn2C)n1-c1ccc(F)cc1`, for which the cell count in assay [1] was 813. Also, the inhibition in assay [1] is 4.2% (inactive); in assay [3], -61% (inactive); in assay [7] it was -3.98% (inactive); in assay [8] it was 29.4% (inactive). Also, in assay [2], the inhibition of aggregation was 0% (inactive). Besides, the nuclei count in assay [2] stood at 98.8%; in assay [3], 114%. Besides, the fluorescence slope in assay [4] was -0.618 (inactive). Moreover, the NADPH fluorescence slope in assay [5] is 1.1e-05 (inactive). In addition, the slope in assay [6] is 0.00577 (inactive).
Consider `COc1ccc(/C=N/O)cc1COc1ccc(NC(C)=O)cc1`, for which the cell count in assay [1] is 667. For the same molecule, the inhibition was 9.6% (inactive) in assay [1], -30.3% (inactive) in assay [3], 6.34% (inactive) in assay [7] and 10.2% (inactive) in assay [8]. Besides, the inhibition of aggregation in assay [2] was -10.6% (inactive). The figures for the nuclei count in assay [2] and in assay [3] were 113% and 64.4%, respectively. Besides, in assay [4], the fluorescence slope was -0.589 (inactive). Further, the NADPH fluorescence slope in assay [5] is -1.6e-05 (inactive). Moreover, in assay [6], the slope was 0.00667 (inactive).
On to `COc1ccc(N(CC(=O)N2CCCCC2)S(=O)(=O)c2ccccc2)c(OC)c1`, for which the cell count in assay [1] came to 622. The inhibition in assay [1] is -7.8% (inactive); in assay [3] it was -218% (inactive); in assay [7], 12% (inactive); in assay [8] it was 26.9% (inactive). Also, in assay [2], the inhibition of aggregation is -4.8% (inactive). The nuclei count in assay [2] amounted to 104%; in assay [3] it was 132%. In assay [4], the fluorescence slope is -0.278 (inactive). For the same molecule, the NADPH fluorescence slope in assay [5] was -7.4e-06 (inactive). Moreover, the slope in assay [6] is 0.00613 (inactive).
For `NC(=O)CSCc1ccc(Br)cc1`, the cell count in assay [1] turned out to be 313. Also, the inhibition in assay [1] was 8.3% (inactive); in assay [3] it was -103% (inactive); in assay [7] it was 11.5% (inactive); in assay [8], 13.5% (inactive). The inhibition of aggregation in assay [2] was 12.7% (inactive). For the same molecule, the nuclei count in assay [2] is 91.7%; in assay [3], 105%. Besides, in assay [4], the fluorescence slope is -0.579 (inactive). Besides, the NADPH fluorescence slope in assay [5] is -5e-05 (inactive). Moreover, the slope in assay [6] was 0.00494 (inactive).
Take `CCCn1c(SCC(=O)N2CCc3ccccc3C2)nc2c1c(=O)n(C)c(=O)n2C`: the cell count in assay [1] was determined as 430. In addition, the inhibition in assay [1] was -9.2% (inactive); in assay [3], -47.7% (inactive); in assay [7], 2.01% (inactive); in assay [8] it was -39% (inactive). The inhibition of aggregation in assay [2] was -13.1% (inactive). The figures for the nuclei count in assay [2] and in assay [3] were 115% and 117%, respectively. Besides, in assay [4], the fluorescence slope was -0.303 (inactive). In addition, in assay [5], the NADPH fluorescence slope was 8.7e-06 (inactive). Besides, the slope in assay [6] was 0.00547 (inactive).
Take `COCCCNC(=O)CSc1nc2ccc(N3CCOCC3)cc2c(=O)n1CCc1ccccc1`: the cell count in assay [1] came out at 369. For the same molecule, the inhibition in assay [1] is -1.6% (inactive); in assay [3] it was 17% (inactive); in assay [7], -0.853% (inactive); in assay [8], -8.93% (inactive). For the same molecule, in assay [2], the inhibition of aggregation is -0.2% (inactive). Besides, the values for the nuclei count in assay [2] and in assay [3] were 104% and 113%, respectively. Besides, in assay [4], the fluorescence slope is -0.558 (inactive). For the same molecule, the NADPH fluorescence slope in assay [5] is 1.6e-05 (inactive). Moreover, the slope in assay [6] was 0.00582 (inactive).
In the case of `CCCCN(C)Cc1c(O)ccc2c(-c3ccccc3)cc(=O)oc12`, in assay [1], the cell count was found to be 303. For the same molecule, the inhibition is 0.3% (inactive) in assay [1], -26.5% (inactive) in assay [3], -3.57% (inactive) in assay [7] and 28.4% (inactive) in assay [8]. Moreover, the inhibition of aggregation in assay [2] is 5% (inactive). Moreover, the nuclei count in assay [2] came to 103%; in assay [3] it was 96.4%. The fluorescence slope in assay [4] was -0.158 (active). Moreover, the NADPH fluorescence slope in assay [5] was -2.3e-05 (inactive). In addition, in assay [6], the slope is 0.00475 (inactive).
Consider `O=C(CNCCC1=CCCCC1)Nc1ccccc1N1CCCCC1`, for which the cell count in assay [1] was found to be 531. Moreover, the inhibition in assay [1] is -56.1% (inactive); in assay [3], -65.7% (inactive); in assay [7], 7.21% (inactive); in assay [8], 18.4% (inactive). In addition, the inhibition of aggregation in assay [2] was -10.4% (inactive). For the same molecule, the values for the nuclei count in assay [2] and in assay [3] were 107% and 109%, respectively. For the same molecule, the fluorescence slope in assay [4] was -0.581 (inactive). The NADPH fluorescence slope in assay [5] was -2.4e-05 (inactive). For the same molecule, the slope in assay [6] was 0.00492 (inactive).
For the molecule `O=C(CSc1nnc(-c2ccccc2)o1)NC1CCCCC1`, the cell count in assay [1] was determined as 355. The inhibition was 0% (inactive) in assay [1], -10.5% (inactive) in assay [3], 5.13% (inactive) in assay [7] and 0.841% (inactive) in assay [8]. Moreover, in assay [2], the inhibition of aggregation is 8% (inactive). For the same molecule, the nuclei count in assay [2] was determined as 109%; in assay [3] it was 103%. In addition, the fluorescence slope in assay [4] was -0.55 (inactive). Further, in assay [5], the NADPH fluorescence slope is 2e-05 (inactive). Moreover, in assay [6], the slope was 0.0067 (inactive).
Regarding `O=C(c1cnc2n(c1=O)CCS2)N(C1CCCCC1)C1CCCCC1`, in assay [1], the cell count amounted to 649. Besides, the inhibition in assay [1] was -6.9% (inactive); in assay [3] it was -47.3% (inactive); in assay [7], 11% (inactive); in assay [8], 39.3% (inactive). Besides, in assay [2], the inhibition of aggregation is 6.9% (inactive). For the same molecule, the results for the nuclei count in assay [2] and in assay [3] were 97.5% and 122%, respectively. Moreover, in assay [4], the fluorescence slope was -0.42 (inactive). Moreover, the NADPH fluorescence slope in assay [5] was -4.8e-05 (inactive). For the same molecule, the slope in assay [6] was 0.00465 (inactive).
As to `OCCNCC(O)Cn1ccc2ccccc21` (centres undefined), in assay [1], the cell count is 410. Further, the inhibition in assay [1] was -8.2% (inactive); in assay [3], -53.1% (inactive); in assay [7], 12.3% (inactive); in assay [8], 16.7% (inactive). For the same molecule, the inhibition of aggregation in assay [2] was -0.3% (inactive). For the same molecule, the nuclei count in assay [2] came out at 84.3%; in assay [3] it was 181%. Also, in assay [4], the fluorescence slope is -0.624 (inactive). The NADPH fluorescence slope in assay [5] was -5e-05 (inactive). For the same molecule, the slope in assay [6] is 0.007 (inactive).
For `Nc1nonc1-n1nnc(C(=O)c2ccccc2)c1-c1ccccc1`, the cell count in assay [1] came out at 412. For the same molecule, the inhibition in assay [1] was -20% (inactive); in assay [3], 28.1% (inactive); in assay [7], 10.9% (inactive); in assay [8] it was 2.08% (inactive). Besides, the inhibition of aggregation in assay [2] was 1.5% (inactive). Besides, the nuclei count in assay [2] amounted to 110%; in assay [3], 103%. Moreover, the fluorescence slope in assay [4] was -0.571 (inactive). The NADPH fluorescence slope in assay [5] was 7.3e-06 (inactive). In addition, the slope in assay [6] was 0.00623 (inactive).
As for `CC(C)OC(=O)C1C2C=CC3(CN(Cc4cccs4)C(=O)C13)O2` (centres undefined), in assay [1], the cell count was 469. Further, the inhibition in assay [1] was 5% (inactive); in assay [3], -92.4% (inactive); in assay [7], 20.6% (inactive); in assay [8], 32.2% (inactive). In addition, the inhibition of aggregation in assay [2] was 0.9% (inactive). For the same molecule, the nuclei count worked out at 83.9% in assay [2] and 111% in assay [3]. In assay [4], the fluorescence slope was -0.533 (inactive). Further, the NADPH fluorescence slope in assay [5] is -1.6e-05 (inactive). In assay [6], the slope is 0.005 (inactive).
For `c1ccc(-c2nc3ccccc3nc2-c2ccccn2)nc1`, the cell count in assay [1] was 746. The inhibition in assay [1] was -8.5% (inactive); in assay [3], -17.4% (inactive); in assay [7] it was 11.1% (inactive); in assay [8] it was 14.2% (inactive). In assay [2], the inhibition of aggregation is 4.8% (inactive). Besides, the nuclei count in assay [2] is 93.9%; in assay [3], 118%. For the same molecule, in assay [4], the fluorescence slope was -0.491 (inactive). Besides, in assay [5], the NADPH fluorescence slope is -3.4e-05 (inactive). Also, the slope in assay [6] was 0.0056 (inactive).
